# Only some compounds are listed: those with a hit (about 8% of all), similar ones and a draw of the others.
# SW480 rereplic = inducers of DNA re-replication in SW480 colon cancer cells | AID 624297 | 340,000 tested, 1.8% active | Potency, µM (top dose mostly 46.1 µM), usual class: activators | SW480 DNA re-replication, Hoechst DNA content imaging, 48 h; further: nearly all actives have a fitted effect of over 55% in size
#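 Hoechst fluorescence of nuclei (405 nm excitation, 500-530 nm emission) measured by plate-scanning imager after 48 hr compound exposure at 37 C; re-replication scored as increased number of nuclei with elevated intensity.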
# MCF10A rerep = DNA re-replication induction in MCF 10a cells. 350,000 tested, 2.9% active. Potency, µM (highest dose often 46.1 µM), hits mostly activators. MCF 10A DNA re-replication, Hoechst nuclear intensity, 48 h; further: nearly all actives have a fitted effect of over 50% in size
# KB-V1 cytotox = kills drug-selected multidrug resistant KB-V1 cells | KB-V1 MDR cells viability, CellTiter-Glo, 72 h | Potency, µM (series often up to 46.1 µM), most hits filed as cytotoxic | 400,000 tested, 3.4% active; further: nearly all actives have a fitted effect of over 60% in size
#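 Cells of the MDR subline KB-V1 are plated, dosed with compound at multiple concentrations, and incubated 72 h at 37 degrees C; CellTiter-Glo is then added and luminescence read after 10 min.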
# KB-3-1 cytotox = KB-3-1 parental cell cytotoxicity; Potency, µM (top dose mostly 46.1 µM), most hits filed as cytotoxic; 400,000 tested, 1.4% active; AID 1347075; KB-3-1 viability, CellTiter-Glo ATP luminescence, 72 h; further: nearly all actives have a fitted effect of over 60% in size
#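 Cells are dispensed, compounds pinned in, plates held at 37 °C for 72 h, then CellTiter-Glo is added and luminescence read after 10 minutes. Cell line: parental KB-3-1 in phenol-red-free DMEM, 10% FBS.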
# HT1080-NT tox = kills 2HG-producing HT-1080-NT fibrosarcoma cells | HT-1080-NT fibrosarcoma viability, CellTiter-Glo ATP luminescence, 48 h | Potency, µM (doses to about 46.1 µM), usual class: cytotoxic | 360,000 tested, 1.6% active;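 further: NT is the 2HG producing partner of a matched IDH1 knockdown line; nearly all actives have a fitted effect of over 55% in size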
#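 Viability of the 2HG-overproducing fibrosarcoma line after 48 hours of compound exposure at 37 degrees C was determined by luminescence with CellTiter-Glo, and concentration-effect curves were then fitted and categorized.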
# HT1080 IDH1KD tx = toxicity to HT-1080 IDH1 knockdown cells (counter line); HT-1080 IDH1 knockdown viability, ATP luminescence, 48 h; 360,000 tested, 2% active; Potency, µM (doses to about 46.1 µM), hits mostly cytotoxic
#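 Knockdown cells (IDH1KD HT-1080) received compounds 2 h after plating at 750 cells/well and were kept 48 h at 37 °C in 5% FBS RPMI. A CellTiter-Glo luminescence read gave % activity for curve fitting.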
# A number is an active result; 0 = inactive; ? = inconclusive; - = not tested or not shown; [ ] = dose if it differs, or a comment. The call rests on the fitted dose curve; in most records, active means well fitted curve in the direction sought with a large enough effect; inconclusive means small, poorly fitted or top-dose-only effect, or another doubt; inactive means no such curve, though single readings can be large; an effect the other way counts as inactive or inconclusive.
SMILES,SW480 rereplic,MCF10A rerep,KB-V1 cytotox,KB-3-1 cytotox,HT1080-NT tox,HT1080 IDH1KD tx
COc1ccc(N(C(C)C(=O)N2CCC(Cc3ccccc3)CC2)S(C)(=O)=O)cc1 (configuration not stated),0,0,3.7µM,?,0,0
CC/C(=N\Nc1ccccc1[N+](=O)[O-])c1ccc(O)cc1,0,?,0,0,?,20.6µM
Cc1sc2nc(-c3cccnc3)nc(Cl)c2c1-c1ccccc1,0,21µM,13µM,0,0,0
CC(=O)Nc1cccc(NC(=O)C2CCCN2C(=O)Nc2cccc(C)c2)c1 (configuration not stated),0,9.2µM,0,0,0,0
COc1cc(OC)c(/C=C/c2cc[n+](C)c3ccccc23)c(OC)c1,-,-,0,?,-,-
Fc1ccc(-c2nnc3ccccn23)cc1,0,0,0,0,0,0
COc1ccc(NC(=O)Cc2coc3cc(C)ccc23)cc1S(=O)(=O)N1CCOCC1,0,0,18µM,0,0,0
COc1cc(OC)c2c(-c3cccc(-c4sccc4C(C)=O)c3)cc(=O)oc2c1,6.51µM,0.651µM,2.59µM,2.91µM,4.11µM,3.66µM
O=C(CCl)N(C/C=C/c1ccccc1)c1ccc2c(c1)OCCO2,?,?,0,0,10.3µM,?
OCC1(Cc2ccccc2)CCN(Cc2cnc(-c3ccc(Cl)cc3)nc2)CC1,0,?,?,?,?,26µM
Cc1ccc(CN2C(=O)C3(c4ccccc42)N(c2cccc(C(F)(F)F)c2)C(=O)CS3(=O)=O)cc1 (configuration not stated),-,-,0,0,-,-
Cc1cnc(NC(=O)Cc2ccc(S(=O)(=O)N3CCOCC3)s2)s1,0,0,23.1µM,0,0,0
COc1ccc(CNC(=O)C2CCCN(S(=O)(=O)c3ccc(Br)s3)C2)cc1 (configuration not stated),0,0,?,0,?,0
CC(C)(C)c1ccc(CN2N=C(/C=C/c3ccccc3)CCC2=O)cc1,?,21µM,0,0,?,?
CC(C)C(=O)Nc1ccc(-c2nc3cccnc3o2)cc1,0,?,?,0,0,0
CC(C)=NNC(=O)c1c(O)c2ccccc2[nH]c1=O,0,9.2µM,0,0,?,0
O=C(NCc1ccccc1)C(c1ccccc1)N(Cc1cccs1)C(=O)c1cnccn1 (configuration not stated),0,?,23.1µM,0,0,0
Cn1cnnc1SCC(=O)c1ccc2c(c1)NC(=O)CO2,0,0,0,0,0[9.24 µM],0
C=CCNC(=S)NNC(=O)c1ccc(OCCC)cc1,0,0,0,0,0,0
O=c1[nH]c(CN2CCN(c3ccc([N+](=O)[O-])cc3)CC2)nc2ccsc12,0,0,18.4µM,16.4µM,0,0
CCCCCCCCN1C(=O)[C@H](CC(=O)N2CCN(C(=O)OCC)CC2)C[C@@]2(C(=O)OCC)CCCC=C12,-,-,?,0,?,?
COc1ccc(/C=C2/S/C(=N/S(=O)(=O)Cc3ccccc3)NC2=O)cc1OC,0,0,0,0,0,0
O=C(Nc1ccc(S(=O)(=O)N2CCCCCC2)cc1)c1ccc(Br)o1,0,0,5.8µM,?,0,0
Cc1ccc(NC(=O)c2cc(S(=O)(=O)N3CCOCC3)c(Br)s2)cc1,0,0,23.1µM,?,0,?
CCc1ccc(NC(=O)CSc2nc3ccccc3c(=O)n2CCC(=O)NC2CCCCC2)cc1,-,-,0,0,-,-
SMILES,SW480 rereplic,MCF10A rerep,KB-V1 cytotox,KB-3-1 cytotox,HT1080-NT tox,HT1080 IDH1KD tx
COC(=O)C1CCN(Cc2ccc(OCCCN3CCN(c4ccc([N+](=O)[O-])cc4)CC3)cc2)CC1,0,?,?,0,0,14.6µM
O=C(/C=C/c1ccc([N+](=O)[O-])cc1)OCC(=O)c1ccc[nH]1,0,0,-,-,0,0
CCC1(C)CC(CCNS(=O)(=O)c2ccc(C)cc2)(c2ccc(C)cc2)CCO1 (configuration not stated),0,?,?,?,?,?
CCc1ccc(NC(=O)CSc2nc3ccccc3c(=O)n2CCCC(=O)N2CCCC2)cc1,?,?,2.9µM,?,0,0
CCCCCCCCN1C(=O)[C@H](CC(=O)NCc2cccs2)C[C@@]2(C(=O)OC)CCCCC=C12,-,-,21µM,?,?,?
CCc1noc(C)c1C(=O)Nc1nc(-c2ccc(OC)cc2)cs1,18µM,0,0,0,0,0
O=C(NCc1ccco1)c1csc2c1CCCC2,0,0,0,0,0,0
COc1ccc(CN2CCC3CC2c2cc(Cl)ccc23)cc1 (configuration not stated),0[9.22 µM],?,0,?,0,0
CC(O)(c1ccc(F)c(F)c1)c1nc(-c2cccc(C(F)(F)F)c2)cs1 (configuration not stated),-,-,0,0,?,?
C=C1c2nc3ccccc3n2C=C(c2ccc(C)cc2)N1c1ccccc1,?,4.6µM,?,16µM,21µM,18µM
O=C(N/N=C/C1CC=CCC1)c1ccc(O)cc1O (configuration not stated),0,0,0,0,0,0
Cc1cc(C)c2c(N)c(C(=O)NN)sc2n1,?,?,0,0,0,0
O=C(Nc1ccccc1N1CCOCC1)c1ccc([N+](=O)[O-])s1,16.4µM,?,?,?,?,?
O=C(NCc1c[nH]c2ccccc12)c1ccccc1,0,0,0,0,0,0
COC(=O)C[C@H]1C[C@H]2c3cc(NC(=O)CC4CC4)ccc3O[C@H]2[C@H](CO)O1,-,-,?,0,0,0
CC(=O)N1c2ccc(S(=O)(=O)NCC3CCC(C(=O)N(C)Cc4ccccc4)CC3)cc2CC1C (configuration not stated),0,0,0,0,0,0

# Bioassay records (PubChem)
